Source: PubChem BioAssay (Tox21)
Records with an inconclusive call do not appear. Active and inactive are the calls of the source. Unless noted, calls follow the shape of the dose curve; as a rule, active = well fitted curve in the direction sought with a large enough effect in the repeat runs; inconclusive = weak or mixed curves; inactive = no such curve, though single readings can be large; an effect the other way counts as inactive or inconclusive.

How the values were obtained:
[1] = qHTS assay to identify small molecule antagonists of the retinoid-related orphan receptor gamma (ROR-gamma) signaling pathway - cell viability counter screen (AID 1159520); conditions: Tet-on RORgamma CHO cells viability, ATP luminescence, 16 h; series mostly up to 92.4 µM; also: nearly all actives have a fitted effect of over 50% in size; also: potency is read from the fitted curve at half-maximal effect
Outline: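 Cytotoxicity was read from cellular ATP (CellTiter-Glo luminescence) after 16 hr at 37 C with 1 uM doxycycline induction. The inducer was added 2 hr after compound transfer to Tet-on ROR gamma CHO cells.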

[2] = target: Nuclear receptor ROR-gamma (Homo sapiens) (UniProt P51449); experiment: qHTS assay to identify small molecule antagonists of the retinoid-related orphan receptor gamma (ROR-gamma) signaling pathway (AID 1159521; also: nearly all actives have a fitted effect of over 50% in size; also: potency is read from the fitted curve at half-maximal effect); conditions: Tet-on RORgamma CHO cells, RORE-luciferase, 16 h; series mostly up to 92.4 µM
Outline: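 Tet-on RORγ CHO cells carrying a ROR response element–luciferase reporter were pretreated with compounds for 2 h, then induced with 1 uM (final) doxycycline hyclate for 16 h at 37 C. Antagonism was read as decreased ONE-Glo luminescence.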

[3] = qHTS assay to identify small molecule agonists of the AP-1 signaling pathway - cell viability counter screen (AID 1159525; calls by dose curve; also: nearly all actives have a fitted effect of over 55% in size; also: potency is read from the fitted curve at half-maximal effect); conditions: ME-180 AP-1-bla cells viability, ATP luminescence, 5 h; series mostly up to 76.8 µM
Outline: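 Intracellular ATP by Cell Titer Glo luminescence (30 min, RT) in the same ME-180 AP-1-bla wells after the 5 h compound exposure at 37 °C. Normalised to tetra n-octyl ammonium bromide and DMSO controls.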

[4] = qHTS assay to identify small molecule agonists of the RXR signaling pathway - cell viability counter screen (AID 1159529); conditions: RXR-alpha-bla HEK293T viability, CellTiter-Glo, 16 h; series mostly up to 76.8 µM; also: nearly all actives have a fitted effect of over 50% in size; also: potency is read from the fitted curve at half-maximal effect
Outline: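 RXR-alpha-UAS-bla HEK 293T cells in medium with 2% charcoal-stripped FBS were preincubated 5 hr, then exposed to compounds for 16 hr at 37 C. Viability was read as CellTiter-Glo luminescence after 30 min at room temperature.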

[5] = qHTS assay to identify small molecule antagonists of the retinoid acid receptor (RAR) signaling pathway - cell viability counter screen (AID 1159551); conditions: C3RL4 cells viability, ATP luminescence (CellTiter-Glo), 6 h; series mostly up to 92.4 µM; also: nearly all actives have a fitted effect of over 35% in size; also: potency is read from the fitted curve at half-maximal effect
Outline: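 Measured by luminescent ATP detection, viability reflects C3RL4 cells treated 6 h at 37 C with test chemicals in the presence of 1 uM (final) retinol.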

[6] = qHTS assay to identify small molecule antagonists of the retinoic acid receptor (RAR) signaling pathway (AID 1159552; also: nearly all actives have a fitted effect of over 50% in size; also: potency is read from the fitted curve at half-maximal effect); conditions: C3RL4 RARE luciferase reporter, retinol-stimulated, 6 h; series mostly up to 92.4 µM
Outline: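 RARE-luc C3RL4 cells; cpds + 1 uM (final) retinol, 6 hr, 37 C/5% CO2; luciferase reagent, 30 min RT, luminescence readout. Inhibitors of retinol-driven signal scored.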

[7] = qHTS assay to identify small molecule antagonists of the peroxisome proliferator-activated receptor delta (PPARd) signaling pathway - cell viability counter screen (AID 743213); conditions: PPARd-bla HEK293H viability, CellTiter-Glo luminescence, 17 h; series mostly up to 62 µM; also: nearly all actives have a fitted effect of over 50% in size; also: potency is read from the fitted curve at half-maximal effect
Outline: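 Cytotoxicity counter screen: CellTiter-Glo luminescence read 30 min after addition, in the same wells as the reporter assay. There, PPARd UAS-bla HEK293H cells (3000/well) were treated 17 h at 37 C with compound and 300 nM L165041.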

[8] = target: Bile acid receptor (Homo sapiens) (UniProt Q96RI1); experiment: qHTS assay to identify small molecule antagonists of the farnesoid-X-receptor (FXR) signaling pathway (AID 743217; active = well fitted inhibition curve with a large enough effect in the signal ratio in the repeat runs, not every such curve was filed as active; the % refers to the signal ratio); conditions: HEK293T FXR-UAS-bla, beta-lactamase ratio, CDCA-stimulated, 16 h; series mostly up to 62.6 µM
Chain of Bile acid receptor (Homo sapiens) (Q96RI1 whole entry, looked up): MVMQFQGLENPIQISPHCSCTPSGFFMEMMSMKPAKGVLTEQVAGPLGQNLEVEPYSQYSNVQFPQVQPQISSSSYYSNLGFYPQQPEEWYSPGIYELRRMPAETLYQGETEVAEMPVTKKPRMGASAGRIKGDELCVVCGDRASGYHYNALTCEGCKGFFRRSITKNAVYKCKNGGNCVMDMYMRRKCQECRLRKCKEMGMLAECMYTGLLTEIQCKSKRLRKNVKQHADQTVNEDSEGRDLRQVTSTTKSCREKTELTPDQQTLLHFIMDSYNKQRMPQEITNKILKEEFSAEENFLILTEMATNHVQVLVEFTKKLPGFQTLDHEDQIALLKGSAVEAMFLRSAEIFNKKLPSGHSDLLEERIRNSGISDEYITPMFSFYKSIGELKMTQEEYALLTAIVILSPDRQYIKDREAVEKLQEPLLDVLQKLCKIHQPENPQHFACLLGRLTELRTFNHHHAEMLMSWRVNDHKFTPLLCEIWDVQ
Outline: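 Quantitative HTS, beta-lactamase reporter format: FXR-UAS-bla HEK 293T cells co-treated 16 h at 37 °C with compounds and 50 uM final chenodeoxycholic acid, then read by B/G FRET fluorescence.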

[9] = qHTS assay to identify small molecule agonists of the farnesoid-X-receptor (FXR) signaling pathway - cell viability counter screen (AID 743218); conditions: FXR-bla HEK293T viability, CellTiter-Glo luminescence, 16 h; series mostly up to 62.6 µM; also: nearly all actives have a fitted effect of over 45% in size; also: potency is read from the fitted curve at half-maximal effect
Outline: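 Same-well cytotoxicity check on FXR-UAS-bla HEK 293T cells: 5 h attachment, 16 h compound at 37 C, CellTiter-Glo luminescence read at room temperature after 30 min.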

[10] = target: Bile acid receptor (Homo sapiens) (UniProt Q96RI1); experiment: qHTS assay to identify small molecule agonists of the farnesoid-X-receptor (FXR) signaling pathway (AID 743220; active = well fitted activation curve with a large enough effect in the signal ratio in the repeat runs, not every such curve was filed as active; the % refers to the signal ratio); conditions: HEK293T FXR-UAS-bla, beta-lactamase FRET ratio, 16 h; series mostly up to 62.6 µM
Outline: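 FXR-UAS-bla HEK 293T cells carrying a UAS-driven beta-lactamase reporter were plated for 5 h at 37C/5% CO2, then exposed to DMSO-dissolved Tox21 10K compounds for 16 h at 37C. A LiveBLAzer B/G FRET substrate was loaded for 2 h at room temperature before fluorescence reading.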

[11] = qHTS assay to identify small molecule antagonists of the farnesoid-X-receptor (FXR) signaling pathway - cell viability counter screen (AID 743221; active = well fitted cell-killing curve with a large enough effect in the repeat runs, not every such curve was filed as active; also: nearly all actives have a fitted effect of over 50% in size); conditions: FXR-bla HEK293T viability, CellTiter-Glo luminescence, 16 h; series mostly up to 62.6 µM
Outline: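 FXR-UAS-bla HEK 293T cells were treated with test compounds plus chenodeoxycholic acid (50 uM final) for 16 h at 37 C. Cell viability in the same wells was then read as CellTiter-Glo luminescence after 30 min at room temperature.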

[12] = qHTS assay to identify small molecule agonists of the vitamin D receptor (VDR) signaling pathway - cell viability counter screen (AID 743224); conditions: VDR-bla HEK293T viability, CellTiter-Glo luminescence, 16 h; series mostly up to 62.6 µM
Outline: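 Counter screen for cytotoxicity: VDR-bla cells at 2,000 cells/well, 16 h compound exposure, then CellTiter-Glo luminescence after the beta-lactamase measurement.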

[13] = qHTS assay to identify small molecule antagonists of the vitamin D receptor (VDR) signaling pathway - cell viability counter screen (AID 743225); conditions: VDR-bla HEK293T viability, CellTiter-Glo luminescence, 16 h; series mostly up to 61 µM; also: nearly all actives have a fitted effect of over 50% in size; also: potency is read from the fitted curve at half-maximal effect
Outline: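 VDR-bla HEK 293T cells, 4 h pre-incubation at 37C, then compound plus 1-alpha,25-dihydroxyvitamin D3 (3 nM final) for 16 h. After the beta-lactamase FRET read, CellTiter-Glo was added to the same wells; luminescence after 30 min at room temperature.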

[14] = qHTS assay to identify small molecule agonists of the AP-1 signaling pathway (AID 1159526; calls by dose curve); conditions: ME-180 (cervical carcinoma) AP-1-bla reporter, beta-lactamase FRET ratio, 5 h; series mostly up to 76.8 µM
[15] = target: Retinoic acid receptor RXR-alpha (Homo sapiens) (UniProt P19793); experiment: qHTS assay to identify small molecule agonists of the RXR signaling pathway (AID 1159527; calls by dose curve; also: nearly all actives have a fitted effect of over 35% in size); conditions: HEK293T RXRa-UAS-bla, beta-lactamase ratio, 16 h; series mostly up to 76.8 µM
Chain of Retinoic acid receptor RXR-alpha (Homo sapiens) (P19793 whole entry, looked up): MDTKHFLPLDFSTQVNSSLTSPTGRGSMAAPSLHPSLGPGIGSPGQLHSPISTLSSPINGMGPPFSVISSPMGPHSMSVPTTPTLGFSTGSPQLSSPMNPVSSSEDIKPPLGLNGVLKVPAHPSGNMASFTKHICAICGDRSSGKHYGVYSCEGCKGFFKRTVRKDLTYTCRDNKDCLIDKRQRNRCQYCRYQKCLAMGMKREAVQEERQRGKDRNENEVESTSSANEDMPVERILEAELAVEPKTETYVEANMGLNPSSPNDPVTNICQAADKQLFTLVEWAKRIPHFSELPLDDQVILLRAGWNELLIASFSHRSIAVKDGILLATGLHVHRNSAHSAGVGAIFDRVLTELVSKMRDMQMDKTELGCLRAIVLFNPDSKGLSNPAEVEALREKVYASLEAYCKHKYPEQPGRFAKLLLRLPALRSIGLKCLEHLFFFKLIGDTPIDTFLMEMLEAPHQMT
Outline: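 GeneBLAzer RXR-alpha-UAS-bla HEK 293T cells in medium with 2% charcoal-stripped FBS, pre-incubated 5 hr at 37 C, then exposed to compounds 16 hr. Beta-lactamase reporter read by FRET substrate, 2 hr room temperature, 460/530 nm emission.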

[16] = target: Vitamin D3 receptor (Homo sapiens) (UniProt P11473); experiment: qHTS assay to identify small molecule agonists of the vitamin D receptor (VDR) signaling pathway (AID 743222; calls by dose curve); conditions: HEK293T VDR-UAS-bla, beta-lactamase FRET ratio, 16 h; series mostly up to 63.5 µM
Chain of Vitamin D3 receptor (Homo sapiens) (P11473 whole entry, looked up): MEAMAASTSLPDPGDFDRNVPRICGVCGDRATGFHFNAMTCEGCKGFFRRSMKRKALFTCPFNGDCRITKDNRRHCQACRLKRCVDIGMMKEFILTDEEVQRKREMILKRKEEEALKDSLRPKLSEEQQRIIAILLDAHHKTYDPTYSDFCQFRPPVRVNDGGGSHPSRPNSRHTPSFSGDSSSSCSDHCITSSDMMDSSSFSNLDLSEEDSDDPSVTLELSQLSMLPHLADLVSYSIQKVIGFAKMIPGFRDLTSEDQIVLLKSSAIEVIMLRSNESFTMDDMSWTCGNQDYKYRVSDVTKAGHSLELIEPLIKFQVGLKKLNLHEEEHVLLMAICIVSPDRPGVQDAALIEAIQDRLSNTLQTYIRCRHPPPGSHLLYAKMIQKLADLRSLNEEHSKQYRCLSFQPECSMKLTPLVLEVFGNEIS
Outline: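 Using LiveBLAzer B/G FRET detection, agonism was scored in VDR-bla cells exposed overnight (16 h, 37C) to DMSO-dissolved compounds; substrate incubation was 2 h at room temperature.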

[17] = qHTS assay to identify small molecule agonists of the retinoic acid receptor (RAR) signaling pathway (AID 1159553); conditions: C3RL4 RARE luciferase reporter, agonist, 6 h; series mostly up to 73.3 µM
Outline: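 6 hr compound exposure (DMSO vehicle) of overnight-plated C3RL4 RARE-luc cells at 37 C; luminescence quantified after 30 min RT with luciferase reagent.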

Measured: Potency

CC(C)(c1ccc(Oc2ccc(N)cc2)cc1)c1ccc(Oc2ccc(N)cc2)cc1
active: [1] 61.1 µM | [2] 61.1 µM
inactive: [3] | [4] | [5] | [6]

COc1cc([C@@H]2c3cc4c(cc3[C@@H](O[C@@H]3O[C@@H]5CO[C@@H](C)O[C@H]5[C@H](O)[C@H]3O)[C@H]3COC(=O)[C@H]23)OCO4)cc(OC)c1O
inactive: [8] | [9] | [10] | [11] | [13] | [1]
active: [7] 21.6 µM | [12] 21.6 µM | [2] 27 µM | [6] 67.8 µM

CCCCCCCCCCCC(=O)Cl
inactive: [1] | [2] | [3] | [5] | [6]

CC(=O)Nc1ccc(N=Nc2cc(C)ccc2O)cc1
inactive: [1] | [2] | [3] | [4] | [5] | [6]

CC1=CC[C@@H](C(C)(C)O)CC1
inactive: [1] | [3] | [14] | [15] | [4] | [5]

COc1ccc(OC)c(N=Nc2c(O)ccc3ccccc23)c1
active: [1] 30.6 µM | [5] 17.2 µM
inactive: [2] | [6]

O=C(CCN1CCC(c2ccccc2)C1)c1ccc2c(c1)OCCO2 (stereo not drawn)
active: [1] 26.6 µM | [2] 33.5 µM
inactive: [7] | [9] | [11] | [16] | [13] | [3] | [5]

CSc1nnc(C(C)(C)C)c(=O)[nH]1
inactive: [1] | [3] | [14] | [15] | [4] | [5]

CN1CC[C@H](c2c(O)cc(O)c3c(=O)cc(-c4ccccc4Cl)oc23)[C@H](O)C1
inactive: [7] | [9] | [11] | [13] | [3] | [4]
active: [1] 0.237 µM | [2] 0.298 µM | [6] 0.0668 µM

NCc1cccc(C2CCN(C(=O)c3ccc(C#Cc4ccccc4F)o3)CC2)c1
active: [7] 49 µM | [9] 34.7 µM | [12] 54.9 µM | [13] 34.7 µM | [1] 43.3 µM | [2] 34.4 µM | [3] 54.9 µM | [4] 13.8 µM | [5] 68.6 µM | [6] 54.5 µM
inactive: [10] | [17]
